Compound activity as filed in PubChem.
eIF4H FP inh = inhibitors of RNA binding by human eIF4H | 290,000 tested, 0.94% active | eIF4H fluorescence polarization binding assay | inhibition, % at 35 µM | Q15056;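 also: calls also rest on retests at 20 µM and on dose response follow-up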
PHOSPHO1 block = blocks human PHOSPHO1 phosphatase activity; inhibition, % at 13.3 µM; Q8TCT1; 290,000 tested, 1.1% active; recombinant PHOSPHO1, absorbance phosphatase assay; AID 1565; in the data active = inhibition above about 60%
APOBEC3G inh = APOBEC3G (human) deaminase inhibition. Q9HC16. recombinant A3G, ssDNA deamination FAM/TAMRA fluorescence. inhibition, % at 20 µM. 330,000 tested, 0.28% active;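 active = inhibition of at least 40% at 20 µM, with no more than 30% in the related APOBEC3A deaminase screen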;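 also: plate controls were DMSO wells with A3G for no effect and wells lacking A3G enzyme for full effect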
PABP1 MLLE inh = blocks PAM2 peptide binding to the PABP1 MLLE domain; inhibition, % at 20 µM; 360,000 tested, 0.36% active; GST-MLLE / FITC-PAM2 fluorescence polarization; P11940; in the data active = inhibition above about 35%, passing the limit was not always enough;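 also: plate controls were DMSO wells with GST-MLLE for no effect and wells lacking GST-MLLE protein for full effect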
Target sequence (P11940 whole entry, looked up, the tested form may be a part): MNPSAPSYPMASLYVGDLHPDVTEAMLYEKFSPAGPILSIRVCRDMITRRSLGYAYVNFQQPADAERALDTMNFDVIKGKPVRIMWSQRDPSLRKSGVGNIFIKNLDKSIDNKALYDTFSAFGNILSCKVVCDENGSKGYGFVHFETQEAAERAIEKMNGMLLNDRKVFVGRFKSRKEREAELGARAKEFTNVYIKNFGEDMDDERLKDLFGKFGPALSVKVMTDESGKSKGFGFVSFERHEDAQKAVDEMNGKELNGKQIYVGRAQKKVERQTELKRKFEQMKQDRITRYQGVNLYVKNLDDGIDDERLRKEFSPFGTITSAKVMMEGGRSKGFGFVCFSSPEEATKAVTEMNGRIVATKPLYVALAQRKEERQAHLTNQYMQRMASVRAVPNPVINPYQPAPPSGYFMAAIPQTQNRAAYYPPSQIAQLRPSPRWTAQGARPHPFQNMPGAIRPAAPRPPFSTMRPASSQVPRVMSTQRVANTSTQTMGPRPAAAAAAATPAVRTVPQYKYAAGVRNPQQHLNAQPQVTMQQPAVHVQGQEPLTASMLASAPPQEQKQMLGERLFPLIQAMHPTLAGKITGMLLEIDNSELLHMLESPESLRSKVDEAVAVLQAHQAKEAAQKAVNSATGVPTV
PABP polyA inh = PABP-poly(A) binding inhibition; P11940; PABP-poly(A) RNA binding, fluorescence polarization; calls only at 35 µM; 290,000 tested, 1% active; AID 2014;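 also: calls also rest on retests at 20 µM and on dose response follow-up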
APOBEC3A inh = human APOBEC3A DNA deaminase inhibition. recombinant A3A, FAM/TAMRA ssDNA deamination fluorescence. inhibition, % at 20 µM. P31941. 330,000 tested, 0.41% active;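 active = at least 40% inhibition at 20 µM here, with at most 30% in a related deaminase screen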;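 also: plate controls were A3A with DMSO for no effect and wells lacking A3A enzyme for full effect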
A3A conf = APOBEC3A (human) deaminase inhibition, confirmed | shares compounds with APOBEC3A inh | recombinant A3A, ssDNA deaminase UDG fluorescence assay | AID 493151 | 1,400 tested, 63% active | inhibition, % at 20 µM;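 active = inhibition reaching a set limit, 80% of the first screen's cutoff, at 20 µM in any replicate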;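 also: plate controls were DMSO wells with A3A for no effect and wells lacking A3A enzyme for full effect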
UDG A3A counter = inhibits UDG, flagging false APOBEC3A inhibitors. UDG counterscreen, FAM/TAMRA uracil oligo fluorescence. inhibition, % at 20 µM. shares compounds with APOBEC3A inh. 1,000 tested, under 10 active
A3G conf = confirmation of human APOBEC3G DNA deaminase inhibitors; shares compounds with APOBEC3G inh; recombinant A3G ssDNA deaminase, UDG/FAM-TAMRA fluorescence; inhibition, % at 20 µM; 890 tested, 72% active;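 active = inhibition reaching a set limit in any replicate at 20 µM, the limit being 80% of the first screen's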
UDG A3G counter = E. coli UDG inhibition in APOBEC3G counter-screen; 710 tested, under 10 active; AID 504715; shares compounds with APOBEC3G inh; UDG counterscreen, FAM/TAMRA oligo fluorescence; inhibition, % at 20 µM;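 active = compounds giving 40% or more inhibition at 20 µM in any one of the three replicates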;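 also: plate controls were DMSO wells with UDG and oligo for no effect and DMSO wells lacking both for full effect; inhibitors lower the FAM signal released by uracil excision and alkaline cleavage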
Numbers without * were called inactive; i = inactive; / = not tested or not shown; + = active, no number. In the library only some 2.6% were active in any assay of this set; here they are far more common. Unless noted, no rule for the calls is given here.

SMILES	eIF4H FP inh	PHOSPHO1 block	APOBEC3G inh	PABP1 MLLE inh	PABP polyA inh	APOBEC3A inh	A3A conf	A3G conf	others
CN(CC(=O)Nc1cccc(F)c1)C(=O)c1ccc2c(c1)OCCO2	/	/	4.1	-74.8	/	40.3*	2.3	/
COc1ccc(C(=O)O)cc1S(=O)(=O)NC(C)C12CC3CC(CC(C3)C1)C2 (centres undefined)	/	/	-7.1	2.5	/	-2.1	/	/
C/C(=N\NC(=O)C(=O)N/N=C(\C)c1cccc(O)c1)c1cccc(O)c1	23.1	30.5	58.4*	10.3	i	2.4	/	0.6
CC(C(Sc1ccccc1N)c1ccccc1)[N+](=O)[O-] (centres undefined)	-1.0	52.9	64.9*	20.8	i	0.8	/	26.2*	UDG A3G counter=-1.7
CC(C)c1cc(C(=O)N2CCCC(CCC(=O)N3CCN(c4ccccn4)CC3)C2)no1 (centres undefined)	-4.2	26.8	7.3	1.1	i	-9.9	/	/
O=c1c2cc(F)ccc2sn1-c1ccccc1	/	/	85.6*	19.2	/	3.0	/	88.2*	UDG A3G counter=-3.1
CC1=C(C)CC(C(=O)NC2CCCC2)C(C(=O)O)C1 (centres undefined)	-7.9	/	-2.5	-14.5	i	-6.9	/	/
CCN1C(=NCc2ccc(OC)cc2)N[C@@H](c2ccccc2)C(C(=O)OC)=C1C	-5.3	-35.5	11.8	-79.2	i	92.1*	66.0*	/	UDG A3A counter=-2.5
COc1ccc(N=Nc2[nH]c3ccc(C)cc3c2O)cc1	-2.6	-6.8	21.1	-97.8	i	75.0*	52.4*	/	UDG A3A counter=0.0
CN1CCN(S(=O)(=O)c2cccc(C(=O)Nc3cc(C(F)(F)F)ccc3N3CCCC3)c2)CC1	/	/	-4.4	-10.8	/	6.9	/	/
O=C1CCCC/C1=C\Nc1ccc(Cl)cn1	5.9	41.3	1.6	-3.7	i	41.6*	3.2	/
COc1cccc(/C=N/n2c(-c3n[nH]c4c3CCC4)n[nH]c2=S)c1O	1.0	46.8	66.3*	-11.9	i	-4.2	/	82.0*	UDG A3G counter=-12.3
Cc1cc2cc(CNC(=O)c3cccc([N+](=O)[O-])c3)ccc2n1C	45.8	-1.2	-7.5	-13.6	i	-8.5	/	/
CCC(C)NC(=O)[C@H]1N2C(=O)c3c(ccc(OC)c3OC)C2SC1(C)C (some centres undefined)	6.2	42.2	-5.4	42.7*	i	-3.9	/	/
O=c1[nH]c2cc3c(cc2cc1CN(Cc1nnnn1CC1CCCO1)C1CCCCC1)OCO3 (centres undefined)	24.1	-32.1	2.3	72.5	i	4.3	/	/
Cc1ccc(N2CSC3=C(C#N)C(c4cccs4)CC(=O)N3C2)cc1 (centres undefined)	61.0*	57.2	45.2*	-30.2	+	13.1	/	58.5*	UDG A3G counter=-2.5
O=c1c2cccc(Cl)c2nc2n1Cc1ccccc1-2	-10.5	81.3*	59.5*	31.4	i	2.8	/	55.2*	UDG A3G counter=-1.3
COc1ccc(-n2nnc3c(SC(C(C)=O)C(=O)N(C)C)ncnc32)cc1 (centres undefined)	-13.7	6.3	51.4*	13.7	i	-1.4	/	4.6	UDG A3G counter=-6.1
Cc1ccc(N=Nc2[nH]c3ccccc3c2O)cc1	-1.7	-2.0	22.0	-17.4	i	62.6*	58.7*	/	UDG A3A counter=-1.2
Cc1cccc(-n2c(-c3ccco3)n[nH]c2=S)c1	-0.5	4.5	53.6*	20.8	i	-2.0	/	60.4*	UDG A3G counter=-4.4
O=C(O)COc1ccccc1/C=N/NC(=O)Cc1csc(Nc2cccc(C(F)(F)F)c2)n1	-2.1	12.2	54.9*	-0.2	i	-1.0	/	14.9	UDG A3G counter=-4.0
CCN1CCN(C(=O)c2ccc(Cl)c(S(=O)(=O)N3CCOCC3)c2)CC1	-0.2	53.7	11.9	-94.1	i	40.6*	14.0*	/	UDG A3A counter=2.3
COc1ccc(C(=O)Nc2ccccc2C(=O)NC2CC2)c(OC)c1OC	/	/	/	-19.1	/	/	/	/
CNc1nnc(SCC(=O)c2cc(C)n(C3CC3)c2C)s1	/	/	2.0	26.9	/	2.5	/	/
CC(Sc1ncccn1)C(=O)NNC(=O)c1cccc(Cl)c1 (centres undefined)	/	/	-5.4	5.8	/	1.2	/	/
Cc1cccc(NC(=O)CSc2nc(N)cc(N)n2)c1	1.1	-4.4	-0.1	-8.4	i	-0.3	/	/
O=C1C2CCCN2C(=S)N1c1ccc(Cl)cc1 (centres undefined)	-0.3	36.6	3.4	17.0	i	0.7	/	/
